Experimental data taken from PubChem BioAssay AID485367 (National Center for Advancing Translational Sciences (NCATS), 2010).
Where “and” joins values, the source holds several entries; their conditions need not be identical. Equal values may be shown once. In all, about 330,000 compounds went through this assay and about 560 (0.17%) were called active. Another 1% or so got no clear call; they are omitted. The full list was thinned out, with actives kept by preference. Values without a mark were called inactive. The call rests on the fitted dose curve; in most records, active means well fitted inhibition curve with a large enough effect; inconclusive means small, poorly fitted or top-dose-only effect, or effect the other way; inactive means flat fitted curve, though single readings scatter.

target: ATP-dependent 6-phosphofructokinase (Trypanosoma brucei brucei) (UniProt O15648); experiment: qHTS Assay to Find Inhibitors of T. brucei phosphofructokinase; further: nearly all actives have a fitted effect of over 60% in size;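 on activity, negative = inhibition: 0% = uninhibited 1x PFK enzyme wells and -100% = no-enzyme wells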; conditions: T. brucei PFK, ADP-Glo luminescence; series mostly up to 57.5 µM; activity, negative = inhibition: at the top concentration
Procedure, shortened: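 1.25 nM PFK with 0.5 mM F6P and 0.1 mM ATP in 0.1 M TEA pH 8.0, 5 mM MgCl2, incubated 45 min at room temperature; ADP measured by ADP-Glo luminescence; compounds titrated up to 57 uM.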
Potency means the concentration at half of the fitted maximal effect.

ATP-dependent 6-phosphofructokinase (Trypanosoma brucei brucei), sequence (O15648 whole entry, looked up): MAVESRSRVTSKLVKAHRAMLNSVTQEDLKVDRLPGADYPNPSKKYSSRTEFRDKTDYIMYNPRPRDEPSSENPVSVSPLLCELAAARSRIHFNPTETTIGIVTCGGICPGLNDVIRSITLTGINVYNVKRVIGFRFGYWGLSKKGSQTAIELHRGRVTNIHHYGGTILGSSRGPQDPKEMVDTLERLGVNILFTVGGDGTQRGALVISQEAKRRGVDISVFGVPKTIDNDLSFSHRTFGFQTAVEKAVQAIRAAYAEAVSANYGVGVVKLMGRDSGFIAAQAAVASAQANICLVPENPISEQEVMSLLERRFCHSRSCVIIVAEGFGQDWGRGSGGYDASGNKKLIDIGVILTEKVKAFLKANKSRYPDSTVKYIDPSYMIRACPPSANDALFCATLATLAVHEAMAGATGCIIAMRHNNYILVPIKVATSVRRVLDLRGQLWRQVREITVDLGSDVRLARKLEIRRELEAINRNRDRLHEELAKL

Row | Compound | activity, negative = inhibition | Potency
1 | NS(=O)(=O)c1ccc(CCNC(=S)Nc2ccc(S(N)(=O)=O)cc2)cc1 | -9.91% | 
2 | Cc1ccc(C2CC(c3cccc(Br)c3)n3nc(N)nc3N2)cc1 (stereo not given) | 5.14% | 
3 | COc1ccc(C)cc1NC(=O)CCS(=O)(=O)c1cccc2nonc12 | 0.301% | 
4 | O=C(CCN1C(=O)C2C3C=CC(C3)C2C1=O)Oc1ccc2ccccc2c1 (stereo not given) | 2.74% | 
5 | CC(C)(C)NC(=O)NC(=O)COC(=O)Cc1c(F)cccc1Cl | -0.983% | 
6 | CCCN(CC(=O)Nc1ccc(OC)c(OC)c1)CC(=O)Nc1ccc(F)c(F)c1F | -5.89% | 
7 | Cc1nn(C(C)CC(=O)O)c(C)c1C (stereo not given) | -4.85% | 
8 | CC(NC(=O)c1ccc(S(=O)(=O)Nc2ccccc2)cc1)c1ccc(S(N)(=O)=O)cc1 (stereo not given) | 4.34% | 
9 | NCCN1CCN2C(=O)CN(C(=O)c3ccccc3)CC12 (stereo not given) | 0.907% | 
10 | C=CCn1c(C23CC4CC(CC(C4)C2)C3)n[nH]c1=S | -0.991% | 
11 | Cc1c(CCO)c(=O)n(-c2ccccc2)n1S(=O)(=O)c1ccc(F)cc1 | 2% | 
12 | Cc1cccc(NS(=O)(=O)c2ccc(-c3cnc(C4CC4)o3)cc2)c1 | -6.58% | 
13 | CCCCc1nnc(NC(=O)CS(=O)(=O)Cc2ccccc2)s1 | 4.44% | 
14 | Cc1c(C)c2ccc(OCC(=O)N3CCC(C(=O)O)CC3)c(C)c2oc1=O | -0.415% | 
15 | CCOC(=O)c1c(/N=C/C2C(=O)CC(C)(C)CC2=O)sc(C)c1C | 2.63% | 
16 | CCN(CC)CCn1cnc2c1c(=O)n(CCOC(=O)c1cc(OC)c(OC)c(OC)c1)c(=O)n2C | 0.629% | 
17 | COc1ccccc1NS(=O)(=O)N(C)C | 0.142% | 
18 | O=C(CSc1nnc(N2CCOCC2)n1-c1cccc(F)c1)N1CCN(c2ccccn2)CC1 | -1.48% | 
19 | COc1ccc(Cl)cc1NC(=O)NC(C)C(C)(C)C (stereo not given) | 0.905% | 
20 | CCOC1CS(=O)(=O)CC1OCC (stereo not given) | -1.39% | 
21 | CN(CC(=O)Nc1ccc(F)c(F)c1F)C(=O)C1CC(=O)N(C2CCCC2)C1 (stereo not given) | 2.52% | 
22 | O=C(c1ccccn1)c1ncc(C(F)(F)F)cc1Cl | -1.9% | 
23 | COC(=O)COc1ccc2c(c1C)O/C(=C\c1ccco1)C2=O | -12.5% | 
24 | Cn1nc(C(F)(F)F)cc1-c1ccc(/C=C(\C#N)C(=O)c2cccc(C(F)(F)F)c2)s1 | -2.17% | 
25 | O=C(COc1ccc([N+](=O)[O-])cc1Cl)Nc1ccc2[nH]c(=O)[nH]c2c1 | -0.514% | 
26 | CC1(N2CCOCC2)CC2(O)C(=[N+]1[O-])CCc1nonc12 (stereo not given) | 0.181% | 
27 | O=C(OCC(=O)N1CCc2ccccc21)c1ccc([N+](=O)[O-])cc1 | 17.6% | 

Row | Compound | activity, negative = inhibition | Potency
28 | COc1ccc(/C=C/C(=O)c2ccc(NS(=O)(=O)c3ccc(C)cc3)cc2)cc1O | 9.84% | 
29 | CC1=NN(c2cccc(Cl)c2)C(=O)C12CC(C)=C(C)CS2 (stereo not given) | 2.05% | 
30 | O=C(CC1C(=O)NCCN1CC(c1ccccc1)c1ccccc1)NCC1CCOCC1 (stereo not given) | -13.1% | 
31 | Cc1ccc(/C=C2/SC(=S)N(CCC(=O)NCCCN3CCOCC3)C2=O)cc1 | 2.57% | 
32 | CC1CCC(NS(=O)(=O)c2ccc3c(c2)n(C)c(=O)c(=O)n3C)CC1 (stereo not given) | 1.11% | 
33 | N=C1/C(=C/c2cccn2-c2cccc([N+](=O)[O-])c2)C(=O)N=C2SC=CN12 | 3.77% | 
34 | NS(=O)(=O)c1ccc(NC(=S)Nc2ccc(Br)c(Cl)c2)cc1 |  | 9.53 µM (active)
35 | O=C(O)CCN=C1CCc2ccccc2N1 | 1.34% | 
36 | CN1CCN(c2ccc(S(=O)(=O)N3CCOCC3)cc2NC(=O)CCc2ccccc2)CC1 | 1.42% | 
37 | CCc1ccc(Nc2nnc(SCC(=O)c3ccc4c(c3)NC(=O)CO4)s2)cc1 | -3.38% | 
38 | Cc1c(C)c(C)c2[nH]c(=S)[nH]c2c1C | 4.32% | 
39 | CC(C)(C)c1cc(C(=O)NCc2cccnc2)ccn1 | 0.81% | 
40 | CC(C)(C)OC(=O)C[C@@H]1C/C=C\C[C@@H](CC(=O)N[C@@H](CO)Cc2ccccc2)C(=O)N2CCC[C@H]2COC1=O | -0.476% | 
41 | Cc1cc(NC(=O)CCC(=O)N(CC(=O)NCC2CCCO2)c2ccccc2C)no1 (stereo not given) | 2.91% | 
42 | O=C(COC(=O)c1cccs1)NCc1cccs1 | 0.216% | 
43 | CCCNC(=O)NC(=O)COC(=O)CC(NC(N)=O)c1ccc(Cl)cc1 (stereo not given) | -0.0234% | 
44 | COC(=O)CN1C(=O)N/C(=C/c2ccc(OC)c(C)c2OC)C1=O | -0.685% | 
45 | C=Cn1cc[n+](CC(=O)c2ccc(OC)c(OC)c2)c1 | 8.02% | 
46 | Nn1c(SCC(=O)Nc2ccc3c(c2)CCC3)nnc1C1CC1 | 2.26% | 
47 | COC(=O)c1ccc(COc2ccc(/C=C/C(=O)c3ccc(OC)c(CSCC(=O)O)c3)cc2OC)cc1 |  | 4.78 µM (active)
48 | COc1ccc(-c2nc3c(s2)CCc2onc(-c4ccc(OC)cc4)c2-3)cc1 | -0.904% | 
49 | Cn1c2cc(B(O)O)sc2c2cnn(Cc3ccccc3F)c(=O)c21 | -19.7% | 
50 | CN(Cc1ccc(CNC[C@H]2O[C@@H](n3cnc4c(N)ncnc43)[C@H](O)[C@@H]2O)o1)S(C)(=O)=O | 0% | 
51 | O=C(COC(=O)CCC(=O)c1cccs1)NCc1ccco1 |  | 6.75 µM (active)
52 | CC(CN1CCC(n2nccc2NC(=O)C2CCCC2)CC1)c1ccccc1 (stereo not given) | -20.9% | 
53 | CCCCN1C(=O)C(C)=C(C)C1OCCc1ccc(OC)c(OC)c1 (stereo not given) | -0.0022% | 
54 | Cc1ccc2c(c1)N(S(=O)(=O)c1cc(-c3cc(C)no3)ccc1C)CCO2 | -4.63% | 

Row | Compound | activity, negative = inhibition | Potency
55 | Cc1cccc(-n2c(N)c(C(=O)N3CCN(C)CC3)sc2=S)c1 |  | 12 µM (active)
56 | Cc1nc(SCc2ccc(F)cc2)c([N+](=O)[O-])[nH]1 | 1.96% | 
57 | O=C(Nc1ccncc1)c1ccc([N+](=O)[O-])cc1Cl | -2.98% | 
58 | Cc1cc(Nc2cccc(F)c2)n2ncnc2n1 | -1.14% | 
59 | O=C(COc1nsnc1N1CCOCC1)Nc1ccccc1Cl | 2.58% | 
60 | O=C(NCc1ccccn1)c1ccc2nc(-c3ccco3)c(-c3ccco3)nc2c1 |  | 2.13 µM (active)
61 | CCc1ccc(N(CC)c2ncnc3nc[nH]c23)cc1 | -1.92% | 
62 | Cn1c(=O)c([N+](=O)[O-])c(Oc2ccccc2)c2ccccc21 | 4.66% | 
63 | CCOc1ccc(N2C(=O)CSC2=NC#N)cc1 | 1.09% | 
64 | Nc1nnc(SCC(=O)NC2CCCc3ccccc32)s1 (stereo not given) | -3.89% | 
65 | CCCc1nn(C)c2c(=O)[nH]c(-c3cc(S(N)(=O)=O)ccc3OCC)nc12 | 7.25% | 
66 | O=C(Nc1ccncc1)c1ccc(Cl)c([N+](=O)[O-])c1 |  | 26.9 µM (active)
67 | COCCOC(=O)c1c(C)oc2cc(Br)c(OCC(N)=O)cc12 | -0.993% | 
68 | CCOC(=O)C1C(=O)C=C(c2ccc(OC)cc2)CC1c1ccco1 (stereo not given) | 1.24% | 
69 | CCOC(=O)c1ccccc1NC(=O)CSc1nc2ccccc2c(=O)[nH]1 | 0.653% | 
70 | Cc1ccc(OCCCCc2c(C)n[nH]c2C)cc1 | 0.85% | 
71 | O=C(CNS(=O)(=O)c1ccc2ccccc2c1)Nc1ccc(F)c(F)c1F | -1.12% | 
72 | COc1cccc(CNC(=O)C2CC(=O)N(C3CCCCCCC3)C2)c1 (stereo not given) | 1.34% | 
73 | COc1ccc(CCNC(=O)c2cnc(Cl)c(Cl)c2)cc1 | -9.9% | 
74 | O=[N+]([O-])c1c(NCCO)cc(Sc2nc3ccccc3s2)c2nonc12 |  | 6.01 µM (active)
75 | O=C1CSc2ccc(C(=O)NCc3ccccn3)cc2N1 | -9.69% | 
76 | CC(NC(=O)CCCC1CCCCC1)c1ccc(S(N)(=O)=O)cc1 (stereo not given) | -0.196% | 
77 | Cc1ccccc1NC(=O)Cc1nc(COC(=O)c2cccnc2Cl)cs1 | 0.473% | 
78 | CCOC(=O)c1c(CNCc2ccccc2F)c2sc(C)cc2n1C | -0.233% | 
79 | N/C(=N\OC(=O)CCCC(=O)O)c1ncc(C(F)(F)F)cc1Cl | 0.924% | 
80 | O=C(CCn1nnc2ccccc21)OCC(=O)c1ccc([N+](=O)[O-])cc1 | -4.04% | 
81 | COc1cccc(CNC(=O)CCC2CCCN(C(=O)c3ccc(F)c(Cl)c3)C2)c1 (stereo not given) | -20.6% | 

Row | Compound | activity, negative = inhibition | Potency
82 | Cc1ccc(-n2c(N)c(C(=O)N3CCOCC3)sc2=S)c(C)c1 | -2.32% | 
83 | O=C(CNC(=O)C1COc2ccccc2O1)N/N=C/c1cc(Br)c(O)c(Br)c1 (stereo not given) | -4.63% | 
84 | CCN(CC)CCCSc1nc2ccccc2s1 | -6.96% | 
85 | O=C(CN1C(=O)NC2(CCCC2)C1=O)Nc1ccc(F)c(F)c1F | -0.645% | 
86 | NS(=O)(=O)c1ccc(NC(=S)NC(=O)c2cccc(Br)c2)cc1 | 0.423% | 
87 | CCOc1cc(CNn2c(C)nnc2SCC(=O)NC(C)(C)C)ccc1OCC(=O)NC(C)(C)C | -0.0385% | 
88 | Cc1ccc2c(=O)cc(C(=O)NCCc3ccc(S(N)(=O)=O)cc3)oc2c1C | 1.41% | 
89 | Cc1ccc(CN(C)Cc2cc(=O)oc3cc(C)c(Cl)cc23)cc1 | 0.644% | 
90 | COc1cc(NC(=O)COC(=O)CSc2ccc3ccccc3c2)c(C)cc1[N+](=O)[O-] | 0.214% | 
91 | O=C(NNS(=O)(=O)c1ccccc1)c1cnn(-c2ccc(Cl)cc2)c1C(F)(F)F | 0.989% | 
92 | Cc1nc(N)nc(SCc2ccc([N+](=O)[O-])cc2)c1N |  | 13.5 µM (active)
93 | Cc1ccc(-c2nn(-c3ccccc3)cc2C(=O)NCCCN2CCCC2=O)cc1 | 4.23% | 
94 | Cc1cccc(NC(=S)NC23CN4CN(CN(C4)C2)C3)c1 | -1.16% | 
95 | Cc1cnc(C(=O)N2CCCC(C(=O)c3ccc(C(F)(F)F)cc3)C2)cn1 (stereo not given) | 2.16% | 
96 | COc1ccccc1N(CC(=O)Nc1ccc(C)cc1Cl)S(=O)(=O)c1cccs1 | 0% | 
97 | COc1cc(C2C(N3C(=O)c4ccccc4C3=O)C(=O)N2c2ccc(C)c(C)c2)cc(OC)c1OC (stereo not given) | -1.29% | 
98 | Cc1ccc(S(=O)(=O)N2CCCCC2)cc1NC(=O)[C@@H]1CCCN1C(=O)c1cccs1 | -2.04% | 
99 | O=c1[nH]c(=S)[nH]c2[nH]c(=S)[nH]c12 |  | 16.9 µM (active) and 13.5 µM (active)
100 | Cc1cc(C)c(S(=O)(=O)n2cc(C(C)C(N)C(=O)O)c3ccccc32)c(C)c1 (stereo not given) | -0.251% | 
101 | Cc1cccc(NC(=S)Nc2ccc(Cl)c(Cl)c2)c1 |  | 10.7 µM (active)
102 | Cc1ccc2c(C)c(C(=O)N(C)CCC3CCCCO3)oc2c1C (stereo not given) | -4.76% | 
103 | CCCCn1c(N)c(N(Cc2ccccc2OC)C(=O)COc2cc(C)ccc2Cl)c(=O)[nH]c1=O | 24.8% | 
104 | Cc1cccc(N=C2NC(=O)CS2)c1C | 1.01% | 
105 | COc1ccc(N2CCN(S(=O)(=O)c3ccc4c(c3)NC(=O)C(C)C(=O)N4)CC2)cc1 (stereo not given) | -3.57% | 
